# From PubChem BioAssay AID588342 (National Center for Advancing Translational Sciences (NCATS), 2011)
# The campaign covered roughly 360,000 compounds. About 25,000 (6.9%) were called active. Inconclusive results (about 9%) are left out. What follows is part of a selection rich in actives, with near analogues and random picks from the rest. Values without a mark were called inactive. The call rests on the fitted dose curve; in most records, active means well fitted inhibition curve with a large enough effect; inconclusive means small, poorly fitted or top-dose-only effect; inactive means flat fitted curve, though single readings scatter.
# Molecular target: Luciferin 4-monooxygenase (Photinus pyralis) (UniProt P08659)
# Assay: qHTS profiling assay for firefly luciferase inhibitor/activator using purifed enzyme and Km concentrations of substrates (counterscreen for miR-21 project); further: nearly all actives have a fitted effect of over 55% in size;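 on activity change, negative = inhibition: plate controls were vehicle for no effect and reference inhibitor for full effect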
# Conditions: purified FLuc, luminescence inhibition; series mostly up to 57.5 µM; activity change, negative = inhibition: at the top concentration
# From the text: MLPCN Grant: 1 R21 NS059478-01 (miR-21 grant) Assay Provider: NCGC NCGC Assay Overview: Firefly (Photinus pyralis) luciferase is one of the most commonly used transcriptional reporters for a number of reasons. It is considered one of the more dynamically responsive reporters -that is, responsive to changes in reporter transcription - as it requires no post-translational modifications and is enzymatically active directly after protein synthesis (Wood, 1998). Additionally, the half-life of the luciferase protein is short relative to other reporter-gene products (Wood, 1995). Whereas reporters with long half-lives potentially allow for increased signal due to accumulation of reporter-gene product, once accumulated in the cell, dynamic changes in reporter-gene expression may be difficult to detect(Fan and Wood, 2007; Almond et al., 2004). It has been shown that wild-type P. pyralis luciferase has a half-life of approximately […] hours in mammalian cells (Thompson et al., 1991). Firefly luciferase reporter-gene assays are also generally considered one of the most sensitive assay types (Wood, 1995; Wood, 1998). Although light produced in a bioluminescence reaction is of lower intensity than that produced during fluorescence emission, this is offset by little to no background light inherent to luminescent assays. Thus the luciferase reporter can be expressed at much lower levels than fluorescent proteins while still providing robust signal. # However, it was initially observed, in 1991, by Thompson et al., that compounds that resemble the substrates of firefly luciferase (FLuc) can act as competitive inhibitors of the enzyme, and that these compounds, upon interaction with luciferase in the cell, can actually stabilize the protein and increase its half-life. Accumulated intracellular FLuc protein can be measured as an increase in luminescence signal, upon addition of detection reagents (which contain high concentrations of FLuc substrates) commonly used in high-throughput screening. In cell-based reporter gene assays that use FLuc as the reporter gene to quantitate the potential influence of a given compound against the target biology, this apparent increase in luminescence can mistakenly be interpreted as identification of a compound that is active against the target of interest. This is the case for the miR-21 FLuc reporter gene assay used to identify inhibitors of the miR-21 pathway (PubChem AID 2289) - compounds of interest will inhibit miR-21 biogenesis/expression or activity, and are identified by causing an increase in luminescence, due to increased FLuc translation. However, FLuc inhibitory compounds that stabilize the FLuc protein will give an identical read-out, making it difficult to distinguish compounds that are active against the target from those active against FLuc. Previous profiling work to determine the prevalence of compounds that affect FLuc enzymatic activity (PubChem AID 411) identified that ~3% of the MLSMR library (then at ~72K) inhibited FLuc. […] Since the MLSMR had grown to ~350K compounds, and since it was expected that a significant percentage of compounds found active in the miR-21 FLuc assay would be FLuc inhibitors, the library was screened for activity against FLuc using a biochemical assay of purified FLuc and KM concentrations of FLuc substrates (D-luciferin and ATP).
# NCGC Assay Protocol Summary: Reagents: 50mM Tris acetate, pH 7.5; 10mM Mg acetate; 10uM D-luciferin (Sigma #L9504); 10uM ATP; 0.01% Tween-20; 0.05% BSA; 10nM P. pyralis luciferase (Sigma #L9506) Control compounds used were two known firefly luciferase inhibitors (compounds (2) and (5) in Auld et al., 2010), and DMSO. […]
# Chain of Luciferin 4-monooxygenase (Photinus pyralis) (P08659 whole entry, looked up): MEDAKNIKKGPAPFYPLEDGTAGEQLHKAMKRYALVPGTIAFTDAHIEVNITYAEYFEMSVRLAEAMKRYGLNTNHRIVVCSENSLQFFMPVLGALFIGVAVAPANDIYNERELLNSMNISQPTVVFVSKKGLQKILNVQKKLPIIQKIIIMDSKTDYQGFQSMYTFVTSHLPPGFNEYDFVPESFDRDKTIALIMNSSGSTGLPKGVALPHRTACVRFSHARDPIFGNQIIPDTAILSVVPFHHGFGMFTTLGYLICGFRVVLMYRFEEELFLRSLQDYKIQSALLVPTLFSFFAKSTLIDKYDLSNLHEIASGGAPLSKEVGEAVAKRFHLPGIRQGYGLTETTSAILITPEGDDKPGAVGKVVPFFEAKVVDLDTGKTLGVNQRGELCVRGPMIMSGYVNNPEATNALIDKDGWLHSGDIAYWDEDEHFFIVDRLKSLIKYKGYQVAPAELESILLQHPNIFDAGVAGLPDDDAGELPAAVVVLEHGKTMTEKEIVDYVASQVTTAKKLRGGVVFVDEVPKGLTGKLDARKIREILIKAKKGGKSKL
Compound,"activity change, negative = inhibition",Potency
COc1cc(OC)c(NC(=O)c2nc(-c3ccncc3)no2)cc1Cl,-1.54%,
CCCCC(=O)Nc1ccc2c(c1)OCCO2,,21.3 µM (active)
CCOC(=O)c1oc2ccccc2c1NC(=O)c1cccs1,13.2%,
Nc1ccc2nn(-c3ccc(Cl)cc3)nc2c1,,0.757 µM (active)
COc1ccc(Nc2ncnc3sc(-c4ccccc4)cc23)c(OC)c1,,19 µM (active)
CCC(=O)c1ccc(OC(=O)/C=C/c2cc(OC)c(OC)c(OC)c2)cc1,-18.9%,
Cc1cccc(-c2oc3ccc(-c4ccc5c(c4)OCO5)cc3c2C#Cc2cncn2C)c1,-28%,
CCOC(=O)c1c(NC(=O)c2ccc(S(=O)(=O)N3CCCC(C)C3)cc2)sc2c1CCN(C(C)C)C2 (stereo not drawn),-1.35%,
COc1ccc2[nH]cc(CCN3C(=O)c4ccc(C(=O)O)cc4C3=O)c2c1,,21.3 µM (active)
COc1cccc(NC(=O)c2ccccc2SC)c1,-17.2%,
O=C(Nc1cc(C(F)(F)F)ccc1Cl)c1nc2ccccc2nc1N1CCCCC1,0.203%,
COc1ccc(-n2ncc3c(SCC(=O)NNC(C)=O)ncnc32)cc1,,16.9 µM (active)
CCn1cc(C(=O)OCC(=O)Nc2cc(C)cc(C)c2)c(=O)c2ccc(C)nc21,-2.09%,
COc1ccc(-n2ncc3c(N4CCc5ccccc54)ncnc32)cc1,,0.379 µM (active)
Cc1cc(C)n(CCC(=O)N2CCN(S(=O)(=O)c3ccc(C)c(C)c3)CC2)n1,0.684%,
O=S(=O)(c1ccc2nc(N3CCN(c4cccc(Cl)c4)CC3)ccc2c1)N1CCCCC1,0.918%,
Cc1cccc(OC(=O)c2sc3ncn(C)c(=O)c3c2C)c1,,12 µM (active)
Cn1cccc1/C=N/NC(=O)CNc1cccc2ccccc12,-17%,
Cc1ccc2nc(SCC(=O)NC3CCCC3)[nH]c2c1,5.01%,
CCOc1ccc(NC(=O)C(=O)NCCc2csc3nc(-c4ccccc4F)nn23)cc1,3.81%,
CCOc1ccc(Nc2nc3c(S(=O)(=O)c4cccc(Cl)c4)nnn3c3ccsc23)cc1,-0.0358%,
CCc1nnc(NC(=O)C2CCN(C(=O)c3ccccc3C)CC2)s1,-0.48%,

Compound,"activity change, negative = inhibition",Potency
COc1ccc(NC(=O)CN(C)C(=O)/C=C/c2cn(Cc3ccccc3)nc2-c2cccnc2)cc1,-3.23%,
CCOc1cccc(CNC(=O)c2ccc(N3CCCC3)c(NC(=O)Nc3ccccc3CC)c2)c1,0.552%,
CCC(C)Sc1nnc(-c2c[nH]c3ccccc23)n1CCOC (stereo not drawn),-6.48%,
COc1ccc(C[C@H](C(=O)O)N2C(=O)c3ccc(C(=O)O)cc3C2=O)cc1,2.08%,
CCOc1ccc2oc(=O)cc(CN3CCN(C(=O)c4ccc(F)cc4)CC3)c2c1,-5.98%,
CN1CCN(c2ccc(S(=O)(=O)Nc3ccccc3)cc2[N+](=O)[O-])CC1,-0.209%,
Cc1ccc(-c2cc(C(=O)Nc3nn[nH]n3)c3ccccc3n2)c(C)c1,,15.1 µM (active)
CCC(C)NC(=O)Cn1c(=O)n(-c2ccc(Cl)cc2)c(=O)c2c3c(sc21)CCCC3 (stereo not drawn),1.6%,
CCC1CCCCN1S(=O)(=O)Cc1ccccc1Cl (stereo not drawn),-1.4%,
Cc1cccc(NC(=O)Nc2ccc(OCc3ccccc3)cc2)n1,-1.92%,
CCC(C(=O)Nc1cc(OC)ccc1OC)n1c(=O)c(C(F)(F)F)nc2ccccc21 (stereo not drawn),-0.546%,
Cc1cc(=O)n(CC(=O)Nc2cccc([N+](=O)[O-])c2)c(-n2nc(C)cc2C)n1,3.47%,
CCc1cc(C(=O)c2ccc(OC)cc2)c(NC(=O)CN2CCN(C)CC2)s1,2.35%,
NC(=O)Cc1nc2scc(-c3ccc(Cl)cc3)c2c(=O)[nH]1,0.326%,
O=C(c1cccs1)N1CCN(C(=O)N2CCOCC2)CC1,3.01%,
COCCNC(=O)c1cc(-c2cccc(Cl)c2)on1,-4.38%,
O=C(CSc1nc(-c2cccc(F)c2)[nH]c1-c1ccccc1)Nc1ccc2c(c1)OCO2,-13.3%,
COc1ccc(OC)c(NC(=O)C2CCCN(S(=O)(=O)c3ccc4c(c3)CCCC(=O)N4)C2)c1 (stereo not drawn),6.14%,
S=C(NCc1ccc2c(c1)OCO2)NCc1ccco1,-12.6%,
CCCn1c(=N)c(C(=O)NCc2ccccc2)cc2c(=O)n3cccc(C)c3nc21,-0.698%,
O=C(/C=C/c1cccs1)c1cc(Cl)ccc1OC(=O)N1CCOCC1,-0.486%,
CN(Cc1ccccc1)C(=O)CCS(=O)(=O)c1cc(Br)cc2c1N(C(=O)C1CC1)CC2,-8.85%,

Compound,"activity change, negative = inhibition",Potency
Cc1cccc(-n2ccnc2SCC(=O)Nc2cccc3ccccc23)c1C,-4.45%,
Cc1ccc(C)c(OCC(=O)N2CCN(C(=O)c3ccco3)CC2)c1,-0.911%,
Cc1cc(NC(=O)[C@H](C)NC(=O)c2ccco2)ccc1Br,-6.64%,
CC1CN(C(=O)N2CCC(C(=O)NCc3ccco3)CC2)c2cc(Cl)ccc2O1 (stereo not drawn),-0.408%,
COc1ccc(C)cc1Nc1nc2ccccc2c2nnc(C)n12,-5.86%,
Cc1ccc(/C=C2\SC(=S)N(CCC(=O)Nc3ccc(O)cc3)C2=O)cc1,-1.73%,
COc1ccc2c(c1)c(N1CCCC1=O)c(C(=O)Nc1ccc(OC)c(Cl)c1)n2C,-10.9%,
COc1ccc(Cn2ccn(CC(=O)Nc3cc(C)ccc3C)c(=O)c2=O)cc1,0.418%,
COC(=O)[C@@H]1C[C@H]2CC[C@H](O)C[C@H]2N1Cc1ccc(N2CCN(C)CC2)cc1,-1.08%,
COC(=O)[C@H](C)NC(=O)Nc1ccc(OC(F)(F)F)cc1,0.295%,
CCOc1ccccc1NC(=O)c1ccc2c(c1)CCN2S(=O)(=O)c1ccc(C)cc1,-0.319%,
CCOc1ccc(NC(=O)Nc2cc(C)on2)cc1,-5.5% [at 2.3 µM],
O=C(Nc1nc2ccc([N+](=O)[O-])cc2s1)c1ccncc1,,1.07 µM (active)
NS(=O)(=O)c1ccccc1NC(=O)c1c(O)c2ccccc2[nH]c1=O,,9.53 µM (active)
Cc1ccc(CSc2ccc(S(=O)(=O)N3CCCCC3)cn2)cc1,4.03%,
CCc1ccc(Oc2coc3cc(OC(=O)c4cc5ccccc5oc4=O)ccc3c2=O)cc1,-4.51%,
CCCOc1ccc(C(=O)NCCc2ccccc2)cc1,,1.07 µM (active)
Cc1cccc(NC(=O)COc2ccccc2C)n1,,13.5 µM (active)
Cc1nc(/N=C(\N)NC(=O)NC2CCCCC2)nc2ccccc12,,16.9 µM (active)
O=C(NCc1ccccc1CN1CCCC1)c1cccc(S(=O)(=O)Nc2ccc(F)cc2)c1,-1.42%,
COc1ccc(NC(=O)CN(C)C(=O)c2n[nH]c3ccccc23)cc1,,23.9 µM (active)
CNc1nc(-c2ccccc2)cc(-c2ccccc2)n1,-4.74%,

Compound,"activity change, negative = inhibition",Potency
COc1ccc2cc(CNc3ccc(OC)c(OC)c3)c(=O)n(CC(=O)Nc3ccccc3F)c2c1,5.48%,
O=C(Cc1ccccc1)NCC1OCCc2ccccc21 (stereo not drawn),5.57%,
CCOCCCNC(=O)c1cc2c(=O)n3ccccc3nc2s1,-15%,
CCN(CC(=O)Nc1ccc(NC(C)=O)cc1)C(=O)CSC(=S)N1CCCC1,-0.101%,
COc1ccc(CNC(=O)c2ccc3c(c2)nc2n3CCOC2)c(OC)c1,-9.19%,
COc1ccc(CCNC(=O)CCCn2c(=O)c3ccccc3n(Cc3ccc(C)cc3)c2=O)cc1OC,4.24%,
Cc1cc2nc(-c3ccc(NC(=O)c4cc5ccccc5o4)cc3)oc2cc1C,,23.9 µM (active)
Cc1ccc(CNC(=O)CSc2c3c(nc4cc(Cl)ccc24)CCCC3)cc1,3.6%,
O=C(CSc1nc(-c2ccccc2)cs1)Nc1cccc([N+](=O)[O-])c1,,10.7 µM (active)
O=C(CN1C(=O)CSc2ncccc21)N1CCOCC1,-0.277%,
Cc1ccc(S(=O)(=O)N2CCCCC2)cc1NC(=O)c1cccnc1,-0.669%,
COc1ccc(-c2nc3sc(CCNS(=O)(=O)c4ccc(F)c(C)c4)c(C)n3n2)cc1,-19%,
COc1ccc(/C=C2\SC(=N)N(c3ccc(F)cc3)C2=O)cc1,-0.0275%,
CC(C)(C)OC(=O)N1CCC(c2c(C(=O)N3CCN(c4cccc(Cl)c4)CC3)cnn2-c2cccc(Cl)c2)CC1,-3.13%,
Cc1ccc(-c2nn(-c3ccccc3)cc2/C=N/NC(=O)c2ccc3c(c2)OCO3)cc1,,4.26 µM (active)
Cc1ccccc1CSc1nnc(-c2ccccc2)c(=O)[nH]1,,19 µM (active)
CCOC(=O)c1c(N)c(C#N)nn1-c1ccccc1C(=O)OC,4.06%,
COc1cccc(NC(=O)CN2C(=O)c3ccccc3Sc3ncccc32)c1,-3.31%,
CCOc1ccc(C(=O)NCC(=O)N2CCN(c3ccc(C(F)(F)F)cn3)CC2)cc1,6.42%,
O=C(NC(=S)Nc1ccc(S(=O)(=O)N2CCOCC2)cc1)c1ccccc1[N+](=O)[O-],2.74%,
CC1CCCCN1Cc1c(O)ccc2c(=O)c(-c3cccc(Cl)c3)c(C(F)(F)F)oc12 (stereo not drawn),-3.84%,
COc1ccc(Cn2ccnc2SCC(=O)Nc2ccc3c(c2)OCO3)cc1,-1.75%,

Compound,"activity change, negative = inhibition",Potency
O=C(NCCc1ccccc1)c1ccc2c(c1)N(Cc1ccccc1)CCS2,-4.39%,
COc1ccc(CCNC(=O)c2cc3cccc4c3n2CC(C)S4)c(OC)c1OC (stereo not drawn),-16.9%,
Cc1ccc(C(=O)OCc2nc(N)nc(Nc3ccccc3C)n2)cc1,-0.428%,
Cc1ccc(C(=O)Nc2nnc(C3=COCCO3)o2)cc1C,-6.57%,
Cc1ccc(C)c(CNC(=O)c2cc3ccccn3n2)c1,-5.12%,
N#CCC(=O)N/N=C/c1cn(Cc2ccc3ccccc3c2)c2ccccc12,1.21%,
CC(C)c1ccc(Nc2ncccc2C#N)cc1,,15.1 µM (active)
CN(C(=O)CSc1nc2ccccc2n1Cc1ccccc1C#N)c1ccccc1,-8.81%,
COc1ccc(C2=NN(c3nc4ccccc4s3)C(=O)C2)cc1,,9.53 µM (active)
Oc1ccc(/C=N/N(Cc2ccccc2)c2ccccc2)cc1,-17.6%,
O=C(Cc1cc(=O)[nH][nH]1)N/N=C/c1ccccc1[N+](=O)[O-],2.61%,
CSc1ccc(NC(=O)Cn2nnnc2-c2ccccc2F)cc1,1.67%,
CC(C)(C)OC(=O)N1CCC(c2c(C(=O)N3CCc4ccccc4C3)cnn2-c2ccc(F)cc2)CC1,-7.72%,
CCC(C(=O)OCC(=O)Nc1ccc(C(=O)Nc2ccc(OC)cc2)cc1)c1ccccc1 (stereo not drawn),-15.7%,
CCCCN(C)CCCNC(=O)c1cc(-c2cccs2)nc2ccccc12,-1.53%,
Cc1ccoc1C(=O)Nc1cccc(Oc2ccccc2)c1,,6.75 µM (active)
COc1ccccc1-c1nnc(SCC(N)=O)o1,-3.36%,
COc1ccc(-c2onc(C)c2C)cc1S(=O)(=O)NCCc1ccccc1,-11.2%,
Cc1c(C)n(Cc2ccc(Cl)cc2)c2ccc(C(=O)N3CCN(c4ccccc4F)CC3)cc12,-5.91%,
COc1ccccc1C(=O)OCc1cc(=O)n2nc(-c3cccs3)sc2n1,4.29%,
